# Source: PubChem BioAssay (National Center for Advancing Translational Sciences (NCATS))
# PLK1 PBD block: PLK1 (human) polo-box domain binding inhibition. P53350. Plk1 PBD binding of FITC phosphopeptide, fluorescence polarization. Potency, µM, usual class: inhibitors. hit rate 2.8% among 360,000; note: series mostly up to about 57 µM; nearly all actives have a fitted effect of over 65% in size
# BAZ2B inh: blocks human BAZ2B | AlphaScreen BAZ2B-H3K14Ac peptide displacement | Potency, µM (titrated, usually from 114 µM), most hits filed as inhibitors | hit rate 4.4% among 360,000 | AID 504333; note: nearly all actives have a fitted effect of over 60% in size
#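 Complex of BAZ2B and biotin-H3K14Ac (50 nM apiece) forms over 30 min at RT, then faces library compounds up to 110 uM for another 30 min; AlphaScreen beads added, 20 min dark incubation, luminescence read.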
# JMJD2A Tudor inh: blocks the human JMJD2A Tudor domain; AlphaScreen JMJD2A-Tudor / H3K4me3 peptide binding; Potency, µM (top dose mostly 114 µM), hits mostly inhibitors; hit rate 4.4% among 390,000; AID 504339; note: nearly all actives have a fitted effect of over 50% in size
# PI5P4Ka inh: PI5P4K alpha (human) kinase inhibition; P48426; PI5P4Kalpha enzyme, ADP-Glo luminescence, 60 min; active compounds read low; max response, %; hit rate 1.2% among 330,000; active = max response of -50% or lower; inconclusive = between -30% and -50%; inactive = -30% or higher; note: value at the top dose of about 77 µM
# Target sequence (P48426 whole entry, looked up): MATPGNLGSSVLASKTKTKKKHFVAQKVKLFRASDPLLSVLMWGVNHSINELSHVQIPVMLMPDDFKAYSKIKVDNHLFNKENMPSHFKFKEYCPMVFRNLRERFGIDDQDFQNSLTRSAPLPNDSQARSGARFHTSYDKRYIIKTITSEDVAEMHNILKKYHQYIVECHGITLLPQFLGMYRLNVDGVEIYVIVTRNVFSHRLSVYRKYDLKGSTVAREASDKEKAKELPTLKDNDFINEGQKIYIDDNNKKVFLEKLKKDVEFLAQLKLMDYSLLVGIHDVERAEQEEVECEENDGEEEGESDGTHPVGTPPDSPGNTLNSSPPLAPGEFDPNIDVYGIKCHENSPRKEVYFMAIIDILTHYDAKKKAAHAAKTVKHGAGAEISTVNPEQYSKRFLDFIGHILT
#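 ADP-Glo luminescence end-point after a 60 min room-temperature kinase reaction. PI5P4Kalpha and substrate in HEPES pH 7.4 buffer with EGTA, 0.1% CHAPS and 5% DMSO; ATP at 5 microM final.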
# KAT2A inh: inhibitors of human GCN5L2 histone acetyltransferase; Q92830; GCN5L2 HAT assay, ThioGlo1 CoA-SH fluorescence; Potency, µM (top dose mostly 58.9 µM), usual class: inhibitors; hit rate 0.21% among 390,000; AID 504327
#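 Titration-based screen in which CoA formation is detected via maleimide probe ThioGlo1 (50uM) turning fluorescent on thiol reaction; substrates H3(1-25) 75uM and acetyl-CoA 70uM, GCN5L2 20nM, 20 min incubation at room temperature.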
# HP1b chromo inh: HP1-beta chromodomain-methylated histone interaction inhibition; P83916; hit rate 0.56% among 390,000; Potency, µM (top dose mostly 114 µM), hits mostly inhibitors; AlphaScreen HP1-beta / biotin-H3K9me3 peptide binding; note: nearly all actives have a fitted effect of over 70% in size
# Target sequence (P83916 whole entry, looked up): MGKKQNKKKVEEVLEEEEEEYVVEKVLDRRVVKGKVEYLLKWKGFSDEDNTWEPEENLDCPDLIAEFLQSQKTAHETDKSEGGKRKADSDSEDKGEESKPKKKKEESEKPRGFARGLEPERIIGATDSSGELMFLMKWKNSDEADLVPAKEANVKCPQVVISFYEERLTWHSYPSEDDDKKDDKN
#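 Compound inhibition of the preformed complex between 50 nM HP1-beta and 50 nM biotinylated H3K9me3 peptide was read by AlphaScreen. Buffer was PBS pH 7.4 with 0.01% Tween-20. Incubations ran 30 min at room temperature, with 10 ug/mL donor/acceptor beads.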
# Hits are given with their value; 0 = inactive; ? = inconclusive; - = no result given; ! = a repeat was not active; [ ] = remark or other dose. Rows were chosen to be rich in hits. Some 7% of all compounds tested hit in one or more screens of this group. Unless noted, calls come from the whole dose curve; as a rule, active = well fitted curve in the direction sought with a large enough effect; inconclusive = small, poorly fitted or top-dose-only effect, or another doubt; inactive = no such curve, though single readings can be large; an effect the other way counts as inactive or inconclusive.
SMILES,PLK1 PBD block,BAZ2B inh,JMJD2A Tudor inh,PI5P4Ka inh,KAT2A inh,HP1b chromo inh
O=C(CCc1ccc(S(=O)(=O)N2CCOCC2)cc1)N/N=C/c1ccc(O)c(O)c1O,11µM,?,79µM,?,0,?
Cc1ccc(C(=O)NNC(=O)C2CCN(S(=O)(=O)c3ccc(C)cc3)CC2)cc1,0,0,?,0,0,0
CCN(C(=O)COC(=O)/C=C/c1ccc(C)o1)c1c(N)n(Cc2ccccc2)c(=O)[nH]c1=O,0,0,79µM,0,0,?
COc1cc(=O)[nH]c(SC(C)C(=O)Nc2nc3c(s2)CCCC3)n1 (centres undefined),0,0,0,0,0,0
COCC(=O)N(C)c1nnc(-c2ccccn2)s1,0,56µM,0[11.4 µM],0,0,0
Cc1cc(=S)nc(-c2ccccn2)[nH]1,?,?,?,0,0,0
Cc1ccc(Cl)cc1NC(=O)c1cnn2c1NC(c1ccco1)CC2C(F)(F)F (centres undefined),0,?,0,-,0,0
COC(=O)C1=C(C)N(CCCC(=O)O)C(=O)NC1c1cccc(OC)c1 (centres undefined),0,-,0,-52,-,0
COc1ccc(CNC(=O)CCn2ccc3cc(S(=O)(=O)N4CCCC4)ccc32)cc1,0,0,0,0,0,0
Cc1cccc(C(=O)Nc2cccnc2Cl)c1,8.4µM,0,?,0,0,0
CC1=C(C(=O)Nc2ccccc2)C(c2ccc[nH]2)n2ncnc2N1 (centres undefined),-,8.9µM,22µM,-,?,0
CSc1nc2c(=S)[nH]c(=S)[nH]c2s1,21µM,-,-,?,-,-
O=C(c1cc2c(s1)CCCC2)N1CCN(Cc2ccc3c(c2)OCO3)CC1,0,-,?,0,0,0
O=C(N/N=C\c1ccc(Sc2ccccn2)o1)c1cccc(Br)c1,0,0,0,-,0,0
Cc1cc(C)c(OCCCCN(C)Cc2ccccc2)c(C)c1,0,?,7.1µM,0,0,?
CCOC(=O)CSC1=C(C#N)C(c2sccc2C)C(C(C)=O)=C(C)N1 (centres undefined),26.7µM,0,0,-,0,0
COc1ccccc1C(c1nnnn1Cc1ccco1)N1CCN(c2cccc(C)c2C)CC1 (centres undefined),0,0,0,0,0,?
COc1ccc2nccnc2c1[N+](=O)[O-],0,0,0,0,0,0
CCc1ccc(NC(=O)C2CCCN(S(=O)(=O)c3cccc4nonc34)C2)cc1 (centres undefined),-,0,0,-,0,0
O=C(CCN1C(=O)/C(=C/c2ccc3c(c2)OCO3)SC1=S)Nc1ccc(C(=O)O)cc1,0,35µM,45µM,0,0,?
CCN1CCN(CCCN(Cc2ccco2)C(=S)Nc2ccc(C)c(Cl)c2)CC1,0,0,0,0,0,0
CCCCCOC(=O)c1[nH]c2c(c1C)C(=O)C(C(=O)OC)C(C)C2 (centres undefined),2.99µM,0,14.1µM,?,0[0.501 µM],0
CCOC(=O)C1=CCN(S(=O)(=O)c2ccc(Br)cc2)C1c1ccc(C)cc1 (centres undefined),0,-,-,0,-,-
COCCN=c1scc(-c2cc(OC)ccc2OC)n1/N=C/c1c[nH]c2ccccc12,0,11.2µM,39.8µM,0,0,?
CCCCCCCNC(=O)C1(CC2CC(c3ccc(Cl)cc3)=NO2)CCN(C(=O)CCCCCBr)CC1 (centres undefined),0,0,0,0,0,0
SMILES,PLK1 PBD block,BAZ2B inh,JMJD2A Tudor inh,PI5P4Ka inh,KAT2A inh,HP1b chromo inh
O=C(NC1CCCCC1)C(c1ccncc1)n1c(=O)c(-c2ccccc2)nc2ccccc21 (centres undefined),0,-,-,0,-,-
COc1ccc(NC(=O)c2ccc3c(SCC(=O)O)c4c(nc3c2)CCCC4)cc1Cl,-,0,-,-,0,-
CC(NC(N)=O)C(=O)Nc1ccc(Cl)c(S(=O)(=O)Nc2ccc(Cl)cc2)c1 (centres undefined),0,0,0,0,0,0
CCCCN(C(=O)C1CCCO1)c1c(N)n(CCC)c(=O)[nH]c1=O (centres undefined),0,-,0,0,0,0
Cc1cccc(N2CCN(C(=O)c3cc4ccc5cccnc5c4[nH]3)CC2C)c1 (centres undefined),-,28.2µM,28.2µM,-,0,0
CCc1cc(-c2[nH]ncc2-c2ccc3c(c2)OCO3)c(O)cc1O,0,32µM,32µM,-,0,?
C#CCOCCOCCOCCNc1nc(N2CCN(C(=O)[C@H](CCC(=O)O)n3cc(CN)nn3)CC2)nc(N2CCN(C(=O)[C@H](CCC(=O)O)n3cc([C@@H](N)[C@H](C)CC)nn3)CC2)n1,0,-,79.4µM,0,0,0
CCOc1cc(/C=C2/C(=N)N3C(=NC2=O)SN=C3S(=O)(=O)CC)ccc1OC(=O)c1ccco1,27µM,0,?,?,?,0
CCN1C(=O)/C(=c2\o/c(=C3\C=Cc4ccccc4N3CC)c(=O)n2CC)SC1=S,0,-,?,-,0,0
CN(C)CCN(Cc1ccco1)C(=O)c1oc2ccccc2c1NC(=O)COc1ccccc1,?,?,28µM,0,0,?
CCCCn1c(=O)[nH]c2nc3cc(N)ccc3nc2c1=O,4.7µM,?,0,-66,0,0
O=C(NCCCn1ccnc1)Nc1ccc(Cl)c(Cl)c1,0,39.8µM,?,0,0,0
Cc1ccc([N+](=O)[O-])cc1NC(=O)C(C)NS(=O)(=O)c1ccc(F)cc1 (centres undefined),24µM,0,0[11.4 µM],0,0,?
c1ccc(-c2cncn2-c2ccccc2)cc1,0,50µM,?,0,0,0
Cn1cccc1/C=C1\CCc2ccccc2C1=O,0,40µM,45µM,0,0,?
COCCn1c(SCC(=O)NNC(=O)c2ccccc2)nc2ccccc21,0,-,0,0,0,0
CCOc1ccc(CC(=O)NCC(=O)NCc2cc(=O)n(C)c(=O)n2C)cc1,0,0,0,0,0,0
COc1ccc(C(CC(=O)N2CCCC2)c2c(OC)cc(OC)c3c(-c4ccccc4)cc(=O)oc23)cc1 (centres undefined),?,56.2µM,50.1µM,?,0,0
Nc1cccc(N2C(=O)c3cccc4c(N)ccc(c34)C2=O)c1,11µM,0,0,0,0,0
CCOc1ccc(Nc2nc(Cc3nnc(SCC(=O)NC4CCCCC4)n3C)cs2)cc1,0,50.1µM,56.2µM,-,0,0
c1cc(CNc2ccc(N3CCOCC3)cc2)ccn1,0,?,0,0,0[0.501 µM],0
CN(Cc1cccs1)C(=O)C1CC(=O)N(Cc2ccccc2)C1 (centres undefined),0,0,0,0,0,0
N#CCC(=O)Nc1ccc(C(=O)OCC(=O)NC(=O)NCc2ccco2)cc1,0,-,0,-54.9,0,0
Cc1ccc(CNC(=O)c2ccc(CSCc3cccc(C)c3)o2)cc1,-,0,0,-,0,0
COc1cc(/C=C2\N=C(C)OC2=O)cc(OC)c1OC,0,0,0,0,0,0
O=C(COC(=O)CNC(=O)c1ccccc1Cl)Nc1ccccc1Cl,-,0,0,-,0,0
Cc1cccc(N(C(=O)c2snc(C(N)=O)c2N)C(C(=O)NCC2CCCO2)c2ccc(N(C)C)cc2)c1C (centres undefined),0,28µM,0,0,0,0
